# Paper PMC5700166
# Where a chain is given by its changes, count along the chain named.
# Experiments:
# Test in all cases: protein-binding microarray (PBM); PBM: ~300 nM protein, 6 mM HEPES pH 7.8, 80 mM KCl, 0.5 mM EDTA, 0.5 mM EGTA, 6% glycerol, 35 ng/ul poly-dIdC, 1% milk, 1 h, room temperature; Ap Aiptasia and Nv Nematostella (sea anemones) / Co Capsaspora / Aq Amphimedon (sponge) / Dm Drosophila / Hu human; RHD is the Rel homology domain; high values mean tight binding
# Details in all cases: dsDNA, one strand shown
# [1] = biological target: T1, GST-Ap-NF-kB RHD (Exaiptasia pallida (Aiptasia), UniProt A0A913YAJ5 2-422)
# T1 sequence: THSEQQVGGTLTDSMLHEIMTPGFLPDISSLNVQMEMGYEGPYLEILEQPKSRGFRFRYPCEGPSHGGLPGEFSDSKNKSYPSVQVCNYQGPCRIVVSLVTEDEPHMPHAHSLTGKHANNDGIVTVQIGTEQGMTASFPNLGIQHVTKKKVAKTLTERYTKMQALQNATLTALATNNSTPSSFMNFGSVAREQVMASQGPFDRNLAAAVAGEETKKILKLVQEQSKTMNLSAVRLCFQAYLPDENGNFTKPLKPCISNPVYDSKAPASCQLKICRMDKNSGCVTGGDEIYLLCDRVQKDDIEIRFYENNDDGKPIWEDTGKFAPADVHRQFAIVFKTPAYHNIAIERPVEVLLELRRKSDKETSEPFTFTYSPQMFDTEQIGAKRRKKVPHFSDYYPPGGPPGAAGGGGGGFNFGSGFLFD
# [2] = biological target: T2, GST-Nv-NF-kB (Cys allele) (Nematostella vectensis, UniProt E5G601 2-411)
# T2 sequence: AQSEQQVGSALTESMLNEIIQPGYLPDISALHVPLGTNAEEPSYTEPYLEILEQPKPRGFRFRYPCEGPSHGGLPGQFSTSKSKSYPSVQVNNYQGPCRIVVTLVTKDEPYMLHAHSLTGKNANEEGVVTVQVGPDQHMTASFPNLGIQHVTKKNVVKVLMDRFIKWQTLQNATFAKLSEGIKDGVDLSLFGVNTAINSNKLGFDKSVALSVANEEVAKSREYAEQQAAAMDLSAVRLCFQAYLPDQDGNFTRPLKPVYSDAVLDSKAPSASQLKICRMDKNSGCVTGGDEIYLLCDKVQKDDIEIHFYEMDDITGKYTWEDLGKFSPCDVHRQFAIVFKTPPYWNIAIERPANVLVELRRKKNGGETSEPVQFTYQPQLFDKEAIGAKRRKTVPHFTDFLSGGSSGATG
# [3] = biological target: T3, GST-Nv-NF-kB (Ser allele) (Nematostella vectensis, UniProt A7UNT2 2-411)
# T3 sequence: T2 sequence with Q21R, C66S, S207N, E215Q, V217A, E225K, A268E, D399E
# [4] = biological target: T4, GST-Co-NF-kB (Capsaspora owczarzaki, UniProt F1ARL5 200-546)
# T4 sequence: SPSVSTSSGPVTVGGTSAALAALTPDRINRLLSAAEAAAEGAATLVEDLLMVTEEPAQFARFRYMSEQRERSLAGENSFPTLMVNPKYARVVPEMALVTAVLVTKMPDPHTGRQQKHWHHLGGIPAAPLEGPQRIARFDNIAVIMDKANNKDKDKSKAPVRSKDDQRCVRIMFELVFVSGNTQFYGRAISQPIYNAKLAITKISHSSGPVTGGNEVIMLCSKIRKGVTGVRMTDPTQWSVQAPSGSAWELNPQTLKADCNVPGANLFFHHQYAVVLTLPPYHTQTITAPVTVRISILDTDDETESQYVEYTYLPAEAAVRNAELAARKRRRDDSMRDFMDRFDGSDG
# [5] = biological target: T5, GST-Dm-Relish (Drosophila melanogaster, UniProt Q94527 99-473)
# T5 sequence: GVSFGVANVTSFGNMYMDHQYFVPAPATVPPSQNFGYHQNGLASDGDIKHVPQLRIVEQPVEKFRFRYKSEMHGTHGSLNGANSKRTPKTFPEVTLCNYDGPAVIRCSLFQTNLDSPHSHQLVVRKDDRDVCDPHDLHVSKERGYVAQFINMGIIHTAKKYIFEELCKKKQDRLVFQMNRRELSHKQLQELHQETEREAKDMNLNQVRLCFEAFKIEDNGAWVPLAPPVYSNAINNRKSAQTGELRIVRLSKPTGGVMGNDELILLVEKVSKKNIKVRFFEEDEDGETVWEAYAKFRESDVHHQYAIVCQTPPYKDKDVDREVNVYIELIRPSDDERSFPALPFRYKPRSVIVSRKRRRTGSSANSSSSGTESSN
# [6] = biological target: T6, GST-Aq-NF-kB (Amphimedon queenslandica, UniProt A9Y5G7 2-389)
# T6 sequence: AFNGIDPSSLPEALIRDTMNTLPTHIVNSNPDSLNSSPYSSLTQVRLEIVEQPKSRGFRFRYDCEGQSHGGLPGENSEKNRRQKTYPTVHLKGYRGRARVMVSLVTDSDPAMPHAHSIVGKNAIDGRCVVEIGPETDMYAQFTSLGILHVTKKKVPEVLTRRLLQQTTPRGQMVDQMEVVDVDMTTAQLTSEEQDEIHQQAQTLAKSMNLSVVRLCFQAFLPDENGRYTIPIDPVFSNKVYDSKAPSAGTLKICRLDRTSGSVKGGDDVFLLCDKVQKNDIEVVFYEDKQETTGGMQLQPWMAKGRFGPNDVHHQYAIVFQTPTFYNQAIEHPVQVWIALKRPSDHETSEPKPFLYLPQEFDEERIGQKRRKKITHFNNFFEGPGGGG
# [7] = biological target: GST-Hu-p50 (Homo sapiens, UniProt P19838 7-356)
# Chain of GST-Hu-p50 (P19838 7-356): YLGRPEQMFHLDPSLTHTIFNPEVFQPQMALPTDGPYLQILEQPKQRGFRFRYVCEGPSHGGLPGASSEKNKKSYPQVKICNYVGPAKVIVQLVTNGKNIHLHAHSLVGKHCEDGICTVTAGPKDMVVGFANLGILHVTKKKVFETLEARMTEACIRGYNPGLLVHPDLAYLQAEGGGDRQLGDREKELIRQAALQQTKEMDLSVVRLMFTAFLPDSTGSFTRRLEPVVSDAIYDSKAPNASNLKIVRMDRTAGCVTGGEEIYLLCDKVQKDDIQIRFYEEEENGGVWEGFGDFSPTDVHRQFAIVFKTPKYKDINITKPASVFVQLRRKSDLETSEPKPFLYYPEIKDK
Sequence,binding signal [1] [z-score],binding signal [2] [z-score],binding signal [3] [z-score],binding signal [4] [z-score],binding signal [5] [z-score],binding signal [6] [z-score],binding signal [7] [z-score]
CCGATTAACATCAAAATTCCCTATGATGTTAATCGGGTCTTGATTCGCTTGACGCTGCTG,4.89,8.05,7.32,3.27,5.2,6.99,5.69
CCGATTAACATCAGGACATCCCCTGATGTTAATCGGGTCTTGATTCGCTTGACGCTGCTG,6.25,7.54,5.99,1.88,8.74,7.75,5.89
CCGATTAACATCAGCAAATTCCCTGATGTTAATCGGGTCTTGATTCGCTTGACGCTGCTG,3.17,5.15,5.81,2.77,4.19,4.34,4.19
CCGATTAACATCAGGGGGTTTACTGATGTTAATCGGGTCTTGATTCGCTTGACGCTGCTG,7.86,6.45,7.4,2.97,9.74,7.06,7.11
CCGATTAACATCAGGGATTCCCCTGATGTTAATCGGGTCTTGATTCGCTTGACGCTGCTG,13.9,13.2,15.4,6.68,11.2,11.5,8.74
CCGATTAACATCAAATACCCCCTTGATGTTAATCGGGTCTTGATTCGCTTGACGCTGCTG,8.01,6.1,6.79,4.41,6.19,6.04,5.85
CCGATTAACATCAGGGGGTATAATGATGTTAATCGGGTCTTGATTCGCTTGACGCTGCTG,5.4,3.26,4.36,5.2,3.02,3.48,4.16
CCGATTAACATCAGGGAATATACTGATGTTAATCGGGTCTTGATTCGCTTGACGCTGCTG,3.5,3.81,4.1,3.18,4.01,4.33,2.3
CCGATTAACATCACACAACCCCCTGATGTTAATCGGGTCTTGATTCGCTTGACGCTGCTG,5.16,3.73,4.93,2.31,4.91,3.93,4.68
CCGATTAACATCAGAGACTTCCCTGATGTTAATCGGGTCTTGATTCGCTTGACGCTGCTG,1.92,2.44,2.19,1.11,1.95,3.32,1.57
CCGATTAACATCAAATTTTCCCGTGATGTTAATCGGGTCTTGATTCGCTTGACGCTGCTG,4.26,6.26,7.05,6.38,3.36,5.86,4.58
CCGATTAACATCAAGGGGAAGGGTGATGTTAATCGGGTCTTGATTCGCTTGACGCTGCTG,4.52,5.48,5.81,3.95,2,4.16,4.32
CCGATTAACATCAGGGGTTTTTATGATGTTAATCGGGTCTTGATTCGCTTGACGCTGCTG,8.01,8.52,7.26,2.38,8.58,7.14,7.21
CCGATTAACATCAGGGGAAGCTATGATGTTAATCGGGTCTTGATTCGCTTGACGCTGCTG,4.87,5.26,6.8,6.23,3.04,3.92,4.77
CCGATTAACATCAGGGGGAATACTGATGTTAATCGGGTCTTGATTCGCTTGACGCTGCTG,8.15,8.32,8.65,9.18,7.69,6.87,6.83
CCGATTAACATCACCCTTCCCCCTGATGTTAATCGGGTCTTGATTCGCTTGACGCTGCTG,4.54,4.49,5.26,5.61,2.99,4.32,4.43
CCGATTAACATCAGGGGAAGTAATGATGTTAATCGGGTCTTGATTCGCTTGACGCTGCTG,4.58,6.3,7.78,5.87,6.8,4.63,5.36
CCGATTAACATCACCCTTTCCCCTGATGTTAATCGGGTCTTGATTCGCTTGACGCTGCTG,4.99,5.19,7.16,5.72,1.82,4.33,3.91
CCGATTAACATCAAAAATCCCCATGATGTTAATCGGGTCTTGATTCGCTTGACGCTGCTG,9.63,10.8,11.4,5.31,9.64,7.92,7.94
CCGATTAACATCAGGGGGAAATATGATGTTAATCGGGTCTTGATTCGCTTGACGCTGCTG,7.3,8.58,10.6,11.1,4.77,6.38,7.38
CCGATTAACATCAAATAGTCCCCTGATGTTAATCGGGTCTTGATTCGCTTGACGCTGCTG,7.11,7.06,6.71,4.46,5.51,6.32,5.39
CCGATTAACATCACAGAAATCCCTGATGTTAATCGGGTCTTGATTCGCTTGACGCTGCTG,4.33,3.88,3.79,1.43,5.77,3.9,3.37
CCGATTAACATCATATTCCCCCATGATGTTAATCGGGTCTTGATTCGCTTGACGCTGCTG,6.56,7.4,7.13,8.84,3.91,5.97,6.3
CCGATTAACATCAAGTAATCCCCTGATGTTAATCGGGTCTTGATTCGCTTGACGCTGCTG,7.36,7.72,7.94,3.88,7.56,6.04,5.93
